From PubChem BioAssay AID623870 (Broad Institute, 2012)
Out of some 390,000 compounds screened, about 2,600 (0.67%) were called active. The sample holds actives, similar compounds and a random draw of the others, so the mix is not that of the screen. Values without a mark were called inactive.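 The calls were made as follows: active = mean inhibition of replicates at least 50% and at least half of replicates each reaching 50%; inconclusive = half or more replicates reach 50% but mean below 50%; inactive = the rest.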

Target: Transforming acidic coiled-coil-containing protein 3 (Homo sapiens) (UniProt Q9Y6A5)
Experiment: inhibitors of ARNT PAS-B binding to TACC3 – biochemical, AlphaScreen, single concentration, primary screen (AID 623870);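 also: 0% = complete ARNT plus TACC3 wells and 100% = ARNT alone without TACC3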
Settings: AlphaScreen His-ARNT PAS-B/GST-TACC3 binding, luminescence; at 9.99 µM; active compounds read high; TACC3 fragment carries E629A point mutation

| Compound | inhibition |
| --- | --- |
| CN1c2ccc(-c3cccc(C#N)c3)cc2[C@H]2[C@H](CCN2S(=O)(=O)c2cccc(F)c2)[C@@H]1CO | -10.1% |
| C[C@H](CO)N1C[C@H](C)[C@@H](CN(C)Cc2ccc(-c3ccccc3)cc2)Oc2ccc(NC(=O)CCCN(C)C)cc2CC1=O | 31.9% |
| CCCn1nc(C(=O)OCc2nc(N)nc(Nc3ccccc3C)n2)c2ccccc2c1=O | 10.3% |
| C[C@@H](O)C#Cc1cnc2c(c1)C(=O)N([C@@H](C)CO)C[C@H](C)[C@H](CN(C)Cc1cncnc1)O2 | -0.882% |
| COCC(=O)Nc1ccc2c(c1)OC[C@@H](C)N(C(=O)c1cnccn1)C[C@H](C)[C@H](OC)CN(C)C2=O | -8.24% |
| Cc1nc2ccccc2nc1N/N=C/c1ccc(O)cc1O | 69.6% (active) |
| O=[N+]([O-])c1cc(Cl)cc(/C=N/NC(=S)Nc2cc(S(=O)(=O)N3CCOCC3)ccc2Cl)c1O | 41.4% |
| CCCNC(=O)C[C@H]1C[C@@H]2c3cc(NC(=O)C4CCOCC4)ccc3O[C@@H]2[C@@H](CO)O1 | -13.8% |
| O=C(Nc1cc(F)ccc1F)N1CCCCN2[C@H](C1)[C@H](c1ccc(-c3cccnc3)cc1)[C@@H]2CO | -4.21% |
| CC(C)n1cnc2c(NCc3ccccc3)cc(OCC3CCN(C)CC3)cc21 | 28.3% (active) |
| CCSC1(SCC)N=C(N)C2(C#N)C(c3ccccc3)NC(C)=CC12C#N (configuration not stated) | 48.6% (active) |
| CCCC#Cc1ccc2c(c1)O[C@@H](CN(C)S(=O)(=O)c1cccc(OC)c1)[C@H](C)CN([C@@H](C)CO)S2(=O)=O | 4.74% |
| COCCNC(=O)Cn1cc(C(=O)c2cccs2)c2ccccc21 | -1.09% (active) |
| COc1ccc(CC(=O)N/N=C(\C)c2ccccn2)cc1 | 65.8% (active) |
| Cc1ccc(S(=O)(=O)N2CC(C)N(S(C)(=O)=O)C2)cc1 (configuration not stated) | -0.994% |
| O=C(CCN1C(=O)C2C3C=CC(C3)C2C1=O)Nc1ccccc1F (configuration not stated) | -30.3% |
| C[C@@H]1CN([C@@H](C)CO)C(=O)c2cccc(NC(=O)c3nc4ccccc4s3)c2O[C@@H]1CN(C)Cc1ccc(Cl)c(Cl)c1 | -2.22% |
| O=C(COC(=O)c1ccc(Br)o1)NC12CC3CC(CC(C3)C1)C2 | 6.24% |
| O=C(C[C@@H]1C[C@@H]2c3cc(NC(=O)C4CCC4)ccc3O[C@@H]2[C@@H](CO)O1)NCc1ccccc1 | -8.97% |
| O=C(COC(=O)CCCN1C(=O)c2cccc3cccc(c23)C1=O)NC1CCS(=O)(=O)C1 (configuration not stated) | 7.07% |
| CO[C@H]1CN(C)C(=O)c2cc(NS(=O)(=O)CC(F)(F)F)ccc2OC[C@@H](C)N(C(=O)c2ccc3c(c2)OCO3)C[C@@H]1C | 8.14% |
| C[C@H]1CN([C@@H](C)CO)C(=O)c2cc(C3=CCCC3)cnc2O[C@@H]1CN(C)C(=O)c1ccccc1 | -1.02% |
| CC(NC(=O)c1ccco1)C(=O)Nc1nc(-c2ccccn2)cs1 (configuration not stated) | 65.4% (active) |
| C[C@H](CO)N1C[C@H](C)[C@H](CN(C)S(C)(=O)=O)Oc2c(NC(=O)Nc3cccc4ccccc34)cccc2C1=O | 8.09% |

| Compound | inhibition |
| --- | --- |
| C[C@H](CO)N1C[C@H](C)[C@H](CN(C)C(=O)c2cnccn2)Oc2cc(C3=CCCC3)ccc2S1(=O)=O | 1.21% |
| CC=Cc1ccc2n(c1=O)C[C@H]1[C@H](CO)[C@@H](C(=O)NC3CCCC3)N(Cc3ccncc3)[C@@H]21 (mixture of isomers) | 7.61% |
| CO[C@@H]1CC[C@@H]2CCOc3ccc(C#N)cc3C(=O)N(C)C[C@H](c3ccccc3)CC(=O)N(C)C[C@H]1O2 | -7.48% |
| CCS(=O)(=O)N1CCCCN2[C@@H](CO)[C@@H](c3ccc(-c4ccccc4)cc3)[C@@H]2C1 | -0.151% |
| Cc1ccc(Cc2nnc(SCC(=O)Nc3ccccc3C)[nH]c2=O)cc1 | -1.06% |
| CCOC(=O)c1ccc(Nc2cc3ccccc3c(=O)[nH]2)cc1 | 4.54% (active) |
| CCN(C[C@@H]1[C@H](c2ccccc2)[C@@H](CO)N1CC1CC1)C(=O)c1ccccn1 | 1.43% |
| O=C(CSc1ccc(-c2ccc(-n3cccn3)cc2)nn1)Nc1ccc([N+](=O)[O-])cc1 | -19.4% |
| CNC[C@@H]1Oc2ccc(NC(=O)C3CCCCC3)cc2CC(=O)N([C@@H](C)CO)C[C@H]1C | -6.19% |
| O=C(Nc1cc(F)ccc1F)N1C[C@H]2[C@@H](c3ccccc31)[C@@H](CO)N2CC1CCCC1 | -1.12% |
| Cc1c(NC(=O)CSc2cccc3cccnc23)c(=O)n(-c2ccccc2)n1C | 93.2% (active) |
| COc1ccc(-c2ccc([C@@H]3[C@@H](C#N)N(C(=O)C4CCC4)[C@@H]3CO)cc2)cc1 | -0.479% |
| CO[C@@H]1CN(C)C(=O)c2cc(NC(=O)C3CC3)ccc2OC[C@@H](C)N(Cc2nccs2)C[C@@H]1C | -5.42% |
| CCOC(=O)C1=C(O)/C(=C/c2cc(C)n(-c3ccccc3)c2C)N=C1C | 27.3% (active) |
| O=C(N[C@H]1CC[C@H](CCNS(=O)(=O)c2ccc(F)cc2)O[C@H]1CO)c1cccc(F)c1 | 3.52% |
| CO[C@@H]1CN(C)C(=O)c2cc(NC(=O)C3CCOCC3)ccc2OC[C@H](C)N(Cc2cccnc2)C[C@@H]1C | -4.7% |
| O=c1cc(CCl)nc2scc(-c3ccccc3)n12 | -9.12% |
| COCC(=O)N1CC[C@@H]2[C@@H](CO)Nc3ccc(-c4ccc(C(=O)N(C)C)cc4)cc3[C@@H]21 | -12.5% |
| C#CCOCCOCCOCCNc1nc(N2CCN(C(=O)C([C@@H](C)O)n3cc([C@@H](N)CCCCN)nn3)CC2)nc(N2CCN(C(=O)[C@H](CCCCN)n3cc(CN)nn3)CC2)n1 (some centres not stated) | 21.2% (active) |
| C=CCNC(=S)N/N=C/c1ccc(C)s1 | 3.54% |
| C[C@H](CO)N1C[C@H](C)[C@@H](CN(C)Cc2ccc(Cl)c(Cl)c2)Oc2c(NC(=O)Nc3ccccc3)cccc2C1=O | 6.91% |
| Cc1cccc(S(=O)(=O)N[C@H]2CC[C@@H](CCNS(=O)(=O)c3ccccc3F)O[C@H]2CO)c1 | 1.77% |
| CO[C@@H]1CN(C)C(=O)c2cc(NS(=O)(=O)c3cn(C)cn3)ccc2OC[C@@H](C)NC[C@H]1C | 1.1% |
| Cc1ccc(S(=O)(=O)Nc2ccc3c(c2)C(=O)N([C@H](C)CO)C[C@H](C)[C@H](CN(C)C(=O)NC(C)C)OCCCC[C@@H](C)O3)cc1 | -2.46% |

| Compound | inhibition |
| --- | --- |
| COc1ccc(-c2ccc3c(c2)[C@H]2[C@H](CCN2C(=O)c2ccc4c(c2)OCO4)[C@@H](CO)N3)cc1 | 2.52% |
| COc1ccc(S(=O)(=O)N2CCCCN3[C@H](CO)[C@H](c4ccc(C5=CCCCC5)cc4)[C@@H]3C2)cc1 | -0.894% |
| CCOC(=O)N1CCN(C(c2cccnc2)c2ccc3cccnc3c2O)CC1 (configuration not stated) | 61.4% (active) |
| Cc1ccsc1/C=N/NC(=O)Cc1cc(=O)[nH][nH]1 | 1.12% |
| CCNC(=O)C[C@H]1CC[C@@H]2[C@H](COc3ccc(NC(=O)Nc4cccc(Cl)c4)cc3C(=O)N2C)O1 | 4.93% |
| Cc1cc(C(=O)Nc2ccc3c(c2)C(=O)N(C)[C@@H]2CC[C@H](CC(=O)NC4CCCC4)O[C@@H]2CO3)no1 | -1.61% |
| CCN(C(=O)Cc1nc(N)n[nH]1)C1(C(=O)Nc2ccccc2)CCCCC1 | 73.1% (active) |
| COc1cc(C(=O)NCc2ccc(-n3cccc3)cc2)cc(OC)c1OC | -1.7% |
| O=C(Nc1nncs1)c1cccc(S(=O)(=O)N2CCCCC2)c1 | -5.27% |
| COCCNC(=O)C(OC(=O)c1cccs1)c1ccc(F)cc1 (configuration not stated) | -9.93% |
| O=C(CCNC(=O)c1ccccc1)NN=Cc1ccc(Br)o1 | 0.9% |
| CO[C@@H]1CN(C)C(=O)c2ccc(NC(=O)Nc3c(C)noc3C)cc2OC[C@@H](C)N(C(=O)Nc2cccc(Cl)c2)C[C@H]1C | 4.61% |
| COc1ccccc1Nc1nc(N)nc(CSC(=S)N2CCOCC2)n1 | 0.944% |
| CCC(=O)N1C[C@H](C)[C@H](OC)CN(C)C(=O)c2ccc(NS(C)(=O)=O)cc2OC[C@H]1C | 0.229% |
| CCCN1[C@H](C(=O)N[C@H](C)c2ccccc2)[C@@H](CO)[C@@H]2Cn3c(ccc(-c4cccc(F)c4)c3=O)[C@@H]21 | 2.44% |
| OCCn1c(-c2ccccc2)csc1=Nc1ccccc1 | 51% (active) |
| Cc1ccc(-c2ccc(/C=C(\C#N)C(N)=S)o2)c([N+](=O)[O-])c1 | 1.03% |
| COc1c(O)ccc2c1CN1CCc3cc4c(cc3C1C2)OCO4 (configuration not stated) | 59.9% (active) |
| CCCN(C)C[C@H]1Oc2ncc(C#CCOC)cc2C(=O)N([C@@H](C)CO)C[C@H]1C | -7.68% |
| CSc1cccc(NC(=S)N(C(C)C)C(C)c2ccccn2)c1 (configuration not stated) | 19% |
| Cc1ncc(CO)c(/C=N/NC(=O)c2cccc(S(=O)(=O)N3CCCC3)c2)c1O | 75.9% (active) |
| C[C@H](CO)N1C[C@H](C)[C@@H](CN(C)C)Oc2ccc(NS(=O)(=O)c3cccs3)cc2C1=O | -4.47% |
| CN(C)C(=O)c1cccc(-c2ccc3c(c2)[C@H]2[C@H](CCN2C(=O)Cc2ccccc2)[C@H](CO)N3)c1 | -7.24% |
| CN(C)C(=O)[C@@H]1[C@@H](CO)[C@@H]2Cn3c(cccc3=O)[C@H]1N2CC1CCCCC1 | 10.9% |
